Data as given in the supplement of paper PMC3334620.
Whole data set: some 33,000 sequences, median “E-score (-0.5 to 0.5)” near -0.0034, cut for the highest 2% near 0.25. This is one part of a sample in which the highest values are shown more often than they occur.

Each sequence was assayed against T1, Yap3 (UniProt P38749) (assay: PBM E-score (8-mer binding enrichment) (E-score (-0.5 to 0.5)); higher = stronger / more preferred TF binding). Conditions: protein concentration: 100 nM; construct: GST-full length.
T1 sequence: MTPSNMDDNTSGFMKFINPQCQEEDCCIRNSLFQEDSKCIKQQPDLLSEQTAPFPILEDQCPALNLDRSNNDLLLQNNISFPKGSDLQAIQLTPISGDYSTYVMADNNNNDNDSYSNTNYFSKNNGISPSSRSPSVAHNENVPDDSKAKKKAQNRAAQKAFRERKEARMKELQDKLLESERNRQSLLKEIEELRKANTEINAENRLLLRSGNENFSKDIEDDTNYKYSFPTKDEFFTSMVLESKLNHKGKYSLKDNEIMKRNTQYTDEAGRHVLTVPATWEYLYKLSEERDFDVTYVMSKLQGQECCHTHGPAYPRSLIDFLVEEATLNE
Experimental: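 Universal 'all 10-mer' protein binding microarrays (Agilent AMADID 015681) probed with GST-tagged S. cerevisiae TFs (full-length or DBD) made by in vitro transcription/translation (PURExpress), about 100-200 nM. Bound TF was detected with fluorescent anti-GST. Each ungapped 8-mer (which stands for itself and its reverse complement) is scored by the PBM enrichment score (E-score), a modified Wilcoxon-Mann-Whitney statistic from -0.5 to +0.5, computed with the Universal PBM Analysis Suite. Scale: above 0.35 generally sequence-specific binding.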

Sequence | PBM E-score
AATCGACT | -0.0232
CTGAGGAA | -0.0654
AAGGAAAA | 0.156
AAGCGTTC | -0.0829
ATATAGAC | 0.123
AGCAAAAA | 0.122
ATCGACAT | 0.0988
CCTGTTCC | -0.0284
AACTATAA | 0.186
GGTAGTCA | -0.176
AACCAGGC | -0.00725
CTAACACA | 0.146
TTAGTAAA | 0.295
GTATAATA | 0.287
ACTGATCA | 0.131
AATTATGC | 0.273
CGGATGAA | 0.265
TCACTAAA | 0.121
AGACCATA | 0.156
ACCAAAAT | 0.0693
ATCCTCTC | -0.0398
CGTCTGAA | -0.104
CAAAAATC | 0.051
CGTAATTC | 0.296
GTATCTTA | 0.267
ACGCGTTA | 0.0763

Sequence | PBM E-score
GATAAAAC | 0.219
CCATTGTC | 0.0818
ACATTGTC | 0.261
CTTATTGC | 0.0255
GATGTCCC | -0.134
AATATAAG | 0.353
ATCGACTA | 0.0167
GCTAATCA | 0.164
AAATGATA | 0.275
AATAATAA | 0.308
CGCTACAC | -0.0665
ACGAAAAT | 0.257
GCGCGTAA | 0.23
AACATCTC | 0.08
CATATATG | 0.126
AACAAAAA | 0.307
AGCCCTAG | -0.106
CTCTATCC | -0.00886
GGTGCGGA | -0.0917
GTCGCGAC | 0.324
AGCCAACG | 0.0109
ATTAAAAC | 0.236
AATTTGAT | 0.0887
AAAATATA | 0.19
CCATATTA | 0.24
CATTTTAG | 0.121

Sequence | PBM E-score
GTATCAGA | -0.0367
AAAGTGTC | -0.0685
CTACGTCA | -0.0902
GAAAAACA | 0.094
ATGTAAGA | 0.277
GTCTTCGA | -0.122
ATGCAGAC | -0.0609
GTATAAAC | 0.206
CGAGCTGA | 0.081
AATATAAC | 0.247
ATGCGCAA | 0.0772
GAAAACTA | 0.16
CGACCGCG | -0.129
CGGCGATC | -0.086
AGGATCAG | -0.151
GTCTAGCA | 0.0493
CTTCGTAA | 0.141
GTACGAAA | 0.173
GAACTCTC | -0.0889
ATTTCGAC | -0.0412
ATACGTTA | 0.0384
AGTAATGC | 0.13
ACTATTAC | 0.149
CCCAGTTC | -0.0993
ACCATAAT | 0.264
GCTATATA | 0.101

Sequence | PBM E-score
GGCCCAAA | -0.0982
CATTATCA | 0.161
ATAAAATG | 0.276
ACAAAACC | 0.272
ACCCGCAA | -0.239
ATGACTAA | 0.431
AAGCATTA | 0.106
ACAGATGG | 0.00201
CTAGTTAA | 0.26
CATGGGCA | -0.0447
CTCCTACC | -0.275
ATTATGCC | 0.119
GGCCCCCC | -0.461
TCGTAGAA | -0.0144
TTAAAGAA | 0.19
AGCGCTTA | 0.0641
ACAACATG | 0.136
ATCCTATA | 0.26
AAAATATT | 0.318
AATAATAT | 0.337
AGAACGCC | -0.109
AGGTTACA | -0.0016
AAAAGTGA | 0.132
TTCAAAAA | 0.0865
CAACCGCA | 0.00088
CAGCACAC | -0.173

Sequence | PBM E-score
GATAAATA | 0.233
AATGCATA | 0.0923
TAATCAAA | 0.285
CGTACAAA | 0.108
ACATATAT | 0.123
CACTGAAA | 0.0595
AATAATAC | 0.296
GATTTTCA | 0.175
CCGCCTAA | -0.155
ACTTAGTG | -0.0604
AACTTATT | 0.21
AATCCTCT | -0.127
CGGCAGGC | -0.189
CATAATAC | 0.24
TACAGAAA | 0.262
ATTGAATC | 0.0178
CGGTATAA | 0.18
GTATTAAC | 0.0508
AATGTGAA | 0.255
AAACGGAA | 0.263
ATAATCAA | 0.139
AGGAAGAT | 0.13
CATCAGAC | -0.133
AGTATTAT | 0.1
ATAATATA | 0.307
ACAATTCC | 0.0667

Sequence | PBM E-score
ATTATTGG | 0.0681
AGAATAAT | 0.24
AAGAGAGG | -0.163
CGAACTTA | 0.0175
GAATTCCA | 0.195
AAAGTACA | 0.27
CTGTATTA | 0.258
TATAACCA | 0.269
AATACGTC | 0.188
ATTGCAAA | 0.0883
CCAATTGA | 0.0344
CATATTGA | 0.0743
TCCATTAA | 0.0027
CGGTAAAA | 0.114
CACGAAAA | 0.176
AATTTTAC | 0.258
ACGCGTTG | -0.027
ATTATCGG | -0.0264
ACAGACAG | 0.0669
AAAAAACG | 0.315
TATAGAAA | 0.0802
AATATATT | 0.331
CCAGCAGA | -0.17
AATATAAT | 0.179
CTGCTGGA | -0.158
CGTAAATC | -0.00431

Sequence | PBM E-score
ATTGCAGG | 0.073
AAAAACAA | 0.28
AAAGGTCT | -0.0778
AACTGGAC | 0.0415
ATATCATG | 0.101
CGATATTC | 0.0953
AATAAGAG | 0.195
TCGCGCCA | -0.0451
CTTGTATA | 0.127
AATACAAG | 0.24
ACCAGCAG | -0.186
GATTAATA | 0.367
CCGCGCTA | 0.137
AAGGACAC | -0.0338
ATACTTCA | 0.0363
CTTATTTC | 0.251
AAACTAAA | 0.261
ATAACACG | 0.137
TATAAAAA | 0.265
AACGACAT | 0.202
